Most compounds without a hit are left out; they make up all but 3.2% or so of the library.
GDH-TPI inh: inhibits GDH-TPI coupling enzymes, artifact for Mtb FBA screen; GDH-TPI coupled enzyme counterscreen, NADH absorbance; inhibition, % at 4.8 µM; 360,000 tested, 1.2% active; in the data active means inhibition above about 30%;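 further: 0% = DMSO wells and 100% = wells lacking the enzyme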
TcdB inh: inhibitors of Clostridioides difficile toxin B glycohydrolase | P18177 | TcdB glycohydrolase enzymatic assay, plate reader | inhibition, % at 9.99 µM | 350,000 tested, 0.24% active; in the data active means inhibition above about 10%
Mtb FBA inh: inhibitors of M. tuberculosis fructose-bisphosphate aldolase. P9WQA3. purified M. tuberculosis FBA, fluorescence read-out. inhibition, % at 1 µM. 360,000 tested, 2.3% active; in the data active means inhibition above about 27%;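 further: 0% = vehicle and 100% = reference inhibitor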
Target sequence (P9WQA3 whole entry, looked up): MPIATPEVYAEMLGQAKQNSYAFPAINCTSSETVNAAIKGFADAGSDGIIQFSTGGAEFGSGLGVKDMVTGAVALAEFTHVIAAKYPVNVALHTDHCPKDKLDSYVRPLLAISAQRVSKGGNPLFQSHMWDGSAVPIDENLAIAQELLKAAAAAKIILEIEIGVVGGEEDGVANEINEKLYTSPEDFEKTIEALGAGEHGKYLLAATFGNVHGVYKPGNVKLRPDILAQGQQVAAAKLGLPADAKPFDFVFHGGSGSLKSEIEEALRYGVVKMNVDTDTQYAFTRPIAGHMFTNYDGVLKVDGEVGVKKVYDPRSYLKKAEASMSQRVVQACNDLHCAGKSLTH
Y pestis TopoI: inhibitors of Yersinia pestis topoisomerase I | Y. pestis Topo-I cleavage product accumulation, plate reader | 360,000 tested, 0.064% active | activity, % at 10 µM; in the data active means activity above about 50%, passing the limit was not always enough
PrPC TRFRET: inhibitors of human cell surface prion protein PrPC | P04156 | TR-FRET read-out | inhibition, % at 13.8 µM | 370,000 tested, 0.43% active | AID 720596; in the data active means inhibition above about 24%; further: 0% = median of the test wells and 100% = reference compound wells
* hit, by the source's call.

What do the screens show for `CO[C@@H](CN(C)S(=O)(=O)c1ccccc1)[C@H](C)CN(Cc1ccccc1Cl)[C@@H](C)CO`?
TcdB inh: -0.1

How did Nc1ccc(C(=O)N/N=C/c2cn(Cc3ccccc3F)c3ccccc23)cc1 do in these assays?
GDH-TPI inh: 29.9; TcdB inh: 1.2; Mtb FBA inh: -2.0; Y pestis TopoI: -15.1; PrPC TRFRET: 6.7

Results for COc1ccccc1Oc1coc2c(CN(C)C)c(O)ccc2c1=O ?
GDH-TPI inh: 25.2; Mtb FBA inh: 114.0*; Y pestis TopoI: -2.9; PrPC TRFRET: 1.3

What do the screens show for `COc1cccc(-c2c(C(=O)N/N=C/c3ccc(C)o3)nnn2-c2nonc2N)c1`?
GDH-TPI inh: 46.5*; TcdB inh: 0.1; Mtb FBA inh: -1.1; Y pestis TopoI: -3.9; PrPC TRFRET: -6.5

How did COc1ccc(C(=O)Nc2ccc(N3CCOCC3)cc2)cc1S(=O)(=O)N1CCOCC1 do in these assays?
GDH-TPI inh: -0.7; TcdB inh: 1.5; Mtb FBA inh: 5.2; Y pestis TopoI: -14.0; PrPC TRFRET: 0.8

How did COC(=O)COc1ccc2cc(-c3ccccc3)c(=O)oc2c1 do in these assays?
GDH-TPI inh: 37.9*; TcdB inh: -1.1; Mtb FBA inh: active; Y pestis TopoI: 7.8; PrPC TRFRET: -13.9

How did Cn1c(O)c(C=NC2CCCCCC2)c(=O)[nH]c1=S do in these assays?
GDH-TPI inh: 31.7*; TcdB inh: -8.1; Mtb FBA inh: -7.8; Y pestis TopoI: -1.3; PrPC TRFRET: 6.8

Results for Cc1nc2nc(-c3ccc(Cl)cc3)cn2nc1C ?
GDH-TPI inh: -4.8; Mtb FBA inh: 141.6*; Y pestis TopoI: 0.9; PrPC TRFRET: -5.4

What do the screens show for `C[C@@H]1CCCCO[C@H](CN(C)S(=O)(=O)c2ccc(F)cc2)[C@@H](C)CN([C@H](C)CO)C(=O)c2cc(NC(=O)CCCN(C)C)ccc2O1`?
TcdB inh: 0.8

Results for CS(=O)(=O)Nc1ccc2c(c1)[C@@H]1C[C@@H](CC(=O)NCc3cccc(F)c3)O[C@H](CO)[C@@H]1O2 ?
TcdB inh: 0.4

How did O=C(NNC(=S)NCc1ccco1)c1ccc(Cl)s1 do in these assays?
GDH-TPI inh: 31.0*; Mtb FBA inh: -1.7; Y pestis TopoI: 3.1; PrPC TRFRET: 8.8

How did Cc1c(CCC(=O)O)c(=O)oc2cc(O)ccc12 do in these assays?
GDH-TPI inh: 20.2; Mtb FBA inh: active; Y pestis TopoI: 3.9; PrPC TRFRET: 0.7

Results for NC(=S)N=Nc1c(O)[nH]c2c(Cl)cc(Cl)cc12 ?
GDH-TPI inh: 37.2*; TcdB inh: 0.6; Mtb FBA inh: -3.7; Y pestis TopoI: -0.4; PrPC TRFRET: -15.6

Results for CC(=O)NNC(=O)c1sc(=S)n(C)c1C ?
GDH-TPI inh: 33.3*; TcdB inh: 0.6; Mtb FBA inh: -4.2; Y pestis TopoI: 9.6; PrPC TRFRET: 2.0

How did CCCC#Cc1ccc2c(c1)O[C@@H](CN(C)C(=O)c1ccccn1)[C@@H](C)CN([C@@H](C)CO)S2(=O)=O do in these assays?
TcdB inh: 3.6

What do the screens show for `Cn1ncc([N+](=O)[O-])c1C(=O)NCc1ccccc1`?
GDH-TPI inh: -0.7; TcdB inh: 3.2; Mtb FBA inh: 0.3; Y pestis TopoI: 7.2; PrPC TRFRET: -6.3

Results for CCOC(=O)CCc1c(C)c2ccc3c(c2oc1=O)CN(CCCO)CO3 ?
GDH-TPI inh: 13.9; TcdB inh: 0.7; Mtb FBA inh: active; Y pestis TopoI: -8.1; PrPC TRFRET: 3.6

What do the screens show for `CCOC(=O)Nc1ccc2c(CN3C(=O)NC4(CCCC4)C3=O)cc(=O)oc2c1`?
GDH-TPI inh: 22.8; Mtb FBA inh: active; Y pestis TopoI: 0.7; PrPC TRFRET: -3.8

Results for Clc1ccc2c(SCC3CO3)c3ccccc3nc2c1 (stereo unspecified) ?
GDH-TPI inh: 15.1; TcdB inh: 0.7; Mtb FBA inh: 121.7*; Y pestis TopoI: 1.4; PrPC TRFRET: -2.7

How did O=C(C[C@H]1CC[C@H](NC(=O)Nc2ccc3c(c2)OCO3)[C@@H](CO)O1)NCCCN1CCOCC1 do in these assays?
TcdB inh: -0.4

How did O=C(CC1(O)C(=O)Nc2ccccc21)c1ccc(-n2cnnn2)cc1 (stereo unspecified) do in these assays?
GDH-TPI inh: 3.7; TcdB inh: 1.0; Mtb FBA inh: 1.6; Y pestis TopoI: -3.4; PrPC TRFRET: -7.2

What do the screens show for `C[C@@H]1CN([C@@H](C)CO)C(=O)c2cccc(NC(=O)Nc3ccc(C(F)(F)F)cc3)c2O[C@@H]1CN(C)CC1CCCCC1`?
TcdB inh: 0.6

Results for COc1ccc(-c2nc(CN3CCN(Cc4cccc(F)c4)CC3)c(C)o2)cc1 ?
GDH-TPI inh: -5.1; TcdB inh: 0.8; Mtb FBA inh: 2.2; Y pestis TopoI: 54.8*; PrPC TRFRET: 16.5

How did O=C(NCc1ccco1)c1ccc(S(=O)(=O)N2CCOCC2)cc1 do in these assays?
GDH-TPI inh: 0.6; Mtb FBA inh: 2.5; Y pestis TopoI: -6.4; PrPC TRFRET: 1.6

How did Cc1cc(C(=O)Nc2nnc(C3CCCCC3)s2)no1 do in these assays?
GDH-TPI inh: -0.9; Mtb FBA inh: 0.1; Y pestis TopoI: 2.1; PrPC TRFRET: 3.4

What do the screens show for `CN(CC(=O)Nc1ccccc1-c1ccccc1)C1CCCCC1`?
GDH-TPI inh: -1.9; Mtb FBA inh: 0.5; Y pestis TopoI: 58.4*; PrPC TRFRET: 7.1

How did O=C(NCCN1C(=O)S/C(=C\c2ccc(OC(F)F)cc2)C1=O)C1=COCCO1 do in these assays?
GDH-TPI inh: 40.6*; Mtb FBA inh: 3.6; Y pestis TopoI: -5.4

How did Cn1c(=O)n(Cc2ccccc2)c(=O)c2c1nc1n2CCCN1C1CCCCC1 do in these assays?
GDH-TPI inh: 10.8; TcdB inh: 0.8; Mtb FBA inh: 3.3; Y pestis TopoI: 9.8; PrPC TRFRET: 3.7

What do the screens show for `CC=Cc1ccc2n(c1=O)C[C@H]1[C@H](CO)[C@@H](C(=O)NCCc3ccccc3)N(C(C)=O)[C@@H]21` (mixture of isomers)?
TcdB inh: -0.6

How did Cc1noc(C)c1NC(=O)Nc1ccc2c(c1)C(=O)N([C@@H](C)CO)C[C@H](C)[C@H](CN(C)Cc1ccccc1)OCCCC[C@@H](C)O2 do in these assays?
TcdB inh: -0.3

How did CO[C@@H]1CN(C)C(=O)c2ccc(NC(=O)Nc3cccc(Cl)c3)cc2OC[C@H](C)NC[C@H]1C do in these assays?
TcdB inh: -0.2
